Source: PubChem BioAssay AID2751 (The Scripps Research Institute Molecular Screening Center, 2010)
Hit rate of the full screen: of about 320,000 compounds, about 2,200 (0.69%) were called active. For the sample, actives were picked, then their nearest neighbours and some compounds at random. Values without a mark were called inactive. Cut-off read from the data, not from the text of the source: active = inhibition above about 43%; inactive = the rest.

Target: Prolyl endopeptidase-like (Homo sapiens) (UniProt Q4J6C6)
Experiment: PREPL enzyme inhibitors, primary screen, biochemical, fluorescence polarization (AID 2751);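 note: 0% = enzyme with DMSO and 100% = wells lacking enzyme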
Conditions: recombinant PREPL, fluorescence polarization activity-based probe; at 5.96 µM; stronger effect = higher value

Chain of Prolyl endopeptidase-like (Homo sapiens) (Q4J6C6 whole entry, looked up): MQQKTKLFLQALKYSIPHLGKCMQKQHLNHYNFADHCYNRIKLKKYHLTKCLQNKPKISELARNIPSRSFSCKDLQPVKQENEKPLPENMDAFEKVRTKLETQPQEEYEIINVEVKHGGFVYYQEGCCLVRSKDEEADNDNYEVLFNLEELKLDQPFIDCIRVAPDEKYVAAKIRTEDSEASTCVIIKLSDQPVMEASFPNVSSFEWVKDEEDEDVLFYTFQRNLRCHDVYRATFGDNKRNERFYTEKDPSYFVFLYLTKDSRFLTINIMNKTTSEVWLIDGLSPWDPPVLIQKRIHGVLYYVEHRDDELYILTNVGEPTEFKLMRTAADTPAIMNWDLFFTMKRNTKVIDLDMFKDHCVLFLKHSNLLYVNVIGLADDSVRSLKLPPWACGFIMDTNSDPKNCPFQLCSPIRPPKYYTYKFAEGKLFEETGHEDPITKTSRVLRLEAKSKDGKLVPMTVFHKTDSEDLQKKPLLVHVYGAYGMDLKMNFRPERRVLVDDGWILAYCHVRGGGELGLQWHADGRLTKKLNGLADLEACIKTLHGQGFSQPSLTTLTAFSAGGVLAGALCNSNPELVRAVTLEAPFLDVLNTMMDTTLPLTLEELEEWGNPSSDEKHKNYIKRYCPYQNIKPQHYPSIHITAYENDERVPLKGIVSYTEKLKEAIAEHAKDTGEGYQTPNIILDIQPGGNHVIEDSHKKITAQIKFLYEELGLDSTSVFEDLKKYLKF

Row | Compound | inhibition
1 | COC(=O)C(c1ccccc1)N1CCCCCC1 (stereo not given) | 1.34%
2 | COc1ccc2[nH]c3c(c2c1)CCN[C@H]3C | 48.8% (active)
3 | O=C(O)C1CSC(c2cccnc2)N1 (stereo not given) | 3.28%
4 | COc1ccc(C2NCc3ccc4c(c3-n3cccc32)OCO4)cc1OC (stereo not given) | -15.2%
5 | CCN(CC)C(=O)c1ccc(NC(=O)c2cc(-n3cnnc3)ccc2Cl)cc1 | 15.1%
6 | CCOc1cccc(=NC2CCCCC2)c2c(C)[nH]c(C)c12 | 52.1% (active)
7 | O=C(NCC(c1cccnc1)N1CCN(c2ccccc2)CC1)Oc1ccccc1 (stereo not given) | 46.3% (active)
8 | N[C@@H](Cc1c[nH]c2ccccc12)c1nnc(SCc2c(F)cccc2Cl)o1 | 2.17%
9 | Cn1c(O)c(C=NCCCC(=O)O)c(=O)n(C)c1=O | -8.04%
10 | O=C(N/N=C/c1c(O)n(C2CC2)c(=S)[nH]c1=O)c1ccccc1Cl | -3.24%
11 | Cc1c(Oc2cc(NN3CCCCC3)c([N+](=O)[O-])cc2[N+](=O)[O-])cccc1[N+](=O)[O-] | 4.76%
12 | CCOc1ccc(-c2cc(C)[n+](CCN(CC)CC)c(-c3ccc(OCC)cc3)c2)cc1 | 10.9%
13 | COc1ccccc1N1CCN(C(CNC(=O)Oc2ccccc2)c2cccnc2)CC1 (stereo not given) | 1.24%
14 | COC(=O)N(c1ccc(OC)cc1)P1(=S)OCCC(C)O1 (stereo not given) | 8.63%
15 | Cc1nc2ccccn2c1P(=S)(N1CCCCC1)N1CCCCC1 | -7.5%
